The values below come from ChEMBL document CHEMBL2218924, “A broad activity screen in support of a chemogenomic map for kinase signalling research and drug discovery” (Biochem J, 2013).

The target of experiment [1] is Ephrin type-A receptor 5 (Homo sapiens) (UniProt P54756). The conditions noted are these: at 1 µM.
Experiment [2] deals with Ephrin type-A receptor 7 (Homo sapiens) (UniProt Q15375). Particulars: at 1 µM; call rule not given here.
The target is the same in experiment [3]. The conditions noted are these: at 10 µM.
Experiment [4] addresses T1, Ephrin type-B receptor 1 (Homo sapiens) (UniProt P54762).
T1 sequence (whole entry): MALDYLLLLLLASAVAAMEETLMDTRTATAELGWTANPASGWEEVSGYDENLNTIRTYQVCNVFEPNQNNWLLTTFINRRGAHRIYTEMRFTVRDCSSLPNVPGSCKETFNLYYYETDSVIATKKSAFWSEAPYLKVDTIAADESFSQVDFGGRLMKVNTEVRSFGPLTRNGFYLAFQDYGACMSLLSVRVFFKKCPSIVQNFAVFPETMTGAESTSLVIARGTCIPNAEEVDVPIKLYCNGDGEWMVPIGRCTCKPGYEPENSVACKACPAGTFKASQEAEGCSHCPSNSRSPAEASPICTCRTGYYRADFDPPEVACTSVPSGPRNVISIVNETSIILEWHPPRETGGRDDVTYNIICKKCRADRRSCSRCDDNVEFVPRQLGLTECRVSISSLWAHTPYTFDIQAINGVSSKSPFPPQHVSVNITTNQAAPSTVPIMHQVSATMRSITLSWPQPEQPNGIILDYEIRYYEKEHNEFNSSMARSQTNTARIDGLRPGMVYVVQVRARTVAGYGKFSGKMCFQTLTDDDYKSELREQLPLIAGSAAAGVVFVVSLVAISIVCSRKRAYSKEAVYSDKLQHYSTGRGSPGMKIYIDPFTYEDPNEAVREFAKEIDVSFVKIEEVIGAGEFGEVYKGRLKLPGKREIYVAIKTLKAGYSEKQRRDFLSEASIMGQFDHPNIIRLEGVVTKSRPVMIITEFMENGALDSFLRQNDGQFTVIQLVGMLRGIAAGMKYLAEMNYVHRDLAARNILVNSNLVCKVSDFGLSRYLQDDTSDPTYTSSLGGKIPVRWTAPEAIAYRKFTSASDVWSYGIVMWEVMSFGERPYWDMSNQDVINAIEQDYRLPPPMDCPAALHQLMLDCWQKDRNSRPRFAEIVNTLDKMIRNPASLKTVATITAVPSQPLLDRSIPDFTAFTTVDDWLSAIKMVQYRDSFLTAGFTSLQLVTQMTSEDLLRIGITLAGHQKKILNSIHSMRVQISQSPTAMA
The conditions noted are these: at 1 µM.

Experiment [5] has as its target T1, Ephrin type-B receptor 1 (Homo sapiens). The conditions noted are these: at 10 µM.
For experiment [6], the target named is T2, Ephrin type-B receptor 3 (Homo sapiens) (UniProt P54753).
T2 sequence (whole entry): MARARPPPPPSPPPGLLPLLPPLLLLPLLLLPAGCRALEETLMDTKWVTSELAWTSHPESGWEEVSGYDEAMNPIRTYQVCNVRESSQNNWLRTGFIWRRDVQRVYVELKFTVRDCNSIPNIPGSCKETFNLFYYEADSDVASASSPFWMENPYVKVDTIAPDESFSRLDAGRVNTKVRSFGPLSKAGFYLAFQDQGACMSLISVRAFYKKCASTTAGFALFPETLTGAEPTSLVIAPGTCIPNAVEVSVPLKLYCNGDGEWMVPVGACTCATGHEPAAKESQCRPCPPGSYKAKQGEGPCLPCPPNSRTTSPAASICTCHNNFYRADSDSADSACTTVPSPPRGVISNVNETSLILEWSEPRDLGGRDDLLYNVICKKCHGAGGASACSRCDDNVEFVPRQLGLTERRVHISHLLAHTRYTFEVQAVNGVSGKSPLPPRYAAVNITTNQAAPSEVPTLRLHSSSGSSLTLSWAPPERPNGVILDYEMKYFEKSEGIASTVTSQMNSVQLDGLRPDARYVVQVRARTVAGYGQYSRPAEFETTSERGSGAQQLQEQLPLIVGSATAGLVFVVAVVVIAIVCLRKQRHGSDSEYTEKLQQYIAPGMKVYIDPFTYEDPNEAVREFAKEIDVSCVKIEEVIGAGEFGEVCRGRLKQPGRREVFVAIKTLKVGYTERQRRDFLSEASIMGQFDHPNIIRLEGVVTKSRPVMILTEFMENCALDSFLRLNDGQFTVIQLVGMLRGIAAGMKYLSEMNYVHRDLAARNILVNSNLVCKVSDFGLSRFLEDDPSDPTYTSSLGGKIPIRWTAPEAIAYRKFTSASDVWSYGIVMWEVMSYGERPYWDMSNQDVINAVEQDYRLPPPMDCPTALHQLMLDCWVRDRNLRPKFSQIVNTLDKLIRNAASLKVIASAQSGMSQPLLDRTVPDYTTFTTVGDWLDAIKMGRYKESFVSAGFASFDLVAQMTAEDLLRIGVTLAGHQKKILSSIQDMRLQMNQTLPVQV
The conditions noted are these: at 1 µM.

Experiment [7] deals with T3, Ephrin type-B receptor 4 (Homo sapiens) (UniProt P54760).
T3 sequence (whole entry): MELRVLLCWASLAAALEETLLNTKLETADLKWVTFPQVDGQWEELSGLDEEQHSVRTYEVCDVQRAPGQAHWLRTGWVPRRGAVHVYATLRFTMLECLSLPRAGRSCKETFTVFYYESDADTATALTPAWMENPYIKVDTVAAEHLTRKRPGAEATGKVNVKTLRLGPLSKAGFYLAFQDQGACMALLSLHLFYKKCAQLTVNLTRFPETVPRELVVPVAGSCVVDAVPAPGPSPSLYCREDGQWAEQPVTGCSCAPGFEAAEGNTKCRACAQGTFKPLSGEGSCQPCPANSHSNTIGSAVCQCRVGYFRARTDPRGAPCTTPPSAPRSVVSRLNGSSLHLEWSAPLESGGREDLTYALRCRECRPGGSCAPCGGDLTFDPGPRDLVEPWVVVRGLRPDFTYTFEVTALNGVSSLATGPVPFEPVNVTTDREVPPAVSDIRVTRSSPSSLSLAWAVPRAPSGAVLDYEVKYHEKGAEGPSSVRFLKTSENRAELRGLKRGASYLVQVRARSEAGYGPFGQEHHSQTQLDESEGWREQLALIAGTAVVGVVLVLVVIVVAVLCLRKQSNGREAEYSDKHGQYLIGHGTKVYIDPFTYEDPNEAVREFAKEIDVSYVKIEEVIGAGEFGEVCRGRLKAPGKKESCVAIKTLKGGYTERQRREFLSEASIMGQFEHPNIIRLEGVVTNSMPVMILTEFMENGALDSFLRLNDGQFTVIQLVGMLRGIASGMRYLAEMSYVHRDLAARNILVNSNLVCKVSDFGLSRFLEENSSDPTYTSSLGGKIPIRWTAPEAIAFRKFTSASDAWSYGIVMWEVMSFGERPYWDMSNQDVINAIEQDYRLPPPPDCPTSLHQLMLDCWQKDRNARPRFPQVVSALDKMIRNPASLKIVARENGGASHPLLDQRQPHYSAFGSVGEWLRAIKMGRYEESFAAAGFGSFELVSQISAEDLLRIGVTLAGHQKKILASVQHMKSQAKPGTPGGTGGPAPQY
Particulars: at 1 µM.

Experiment [8] addresses T3, Ephrin type-B receptor 4 (Homo sapiens). The conditions noted are these: at 10 µM.
The target of experiment [9] is Receptor tyrosine-protein kinase erbB-4 (Homo sapiens) (UniProt Q15303). The conditions noted are these: at 1 µM.
Chain of Receptor tyrosine-protein kinase erbB-4 (Homo sapiens) (Q15303 whole entry): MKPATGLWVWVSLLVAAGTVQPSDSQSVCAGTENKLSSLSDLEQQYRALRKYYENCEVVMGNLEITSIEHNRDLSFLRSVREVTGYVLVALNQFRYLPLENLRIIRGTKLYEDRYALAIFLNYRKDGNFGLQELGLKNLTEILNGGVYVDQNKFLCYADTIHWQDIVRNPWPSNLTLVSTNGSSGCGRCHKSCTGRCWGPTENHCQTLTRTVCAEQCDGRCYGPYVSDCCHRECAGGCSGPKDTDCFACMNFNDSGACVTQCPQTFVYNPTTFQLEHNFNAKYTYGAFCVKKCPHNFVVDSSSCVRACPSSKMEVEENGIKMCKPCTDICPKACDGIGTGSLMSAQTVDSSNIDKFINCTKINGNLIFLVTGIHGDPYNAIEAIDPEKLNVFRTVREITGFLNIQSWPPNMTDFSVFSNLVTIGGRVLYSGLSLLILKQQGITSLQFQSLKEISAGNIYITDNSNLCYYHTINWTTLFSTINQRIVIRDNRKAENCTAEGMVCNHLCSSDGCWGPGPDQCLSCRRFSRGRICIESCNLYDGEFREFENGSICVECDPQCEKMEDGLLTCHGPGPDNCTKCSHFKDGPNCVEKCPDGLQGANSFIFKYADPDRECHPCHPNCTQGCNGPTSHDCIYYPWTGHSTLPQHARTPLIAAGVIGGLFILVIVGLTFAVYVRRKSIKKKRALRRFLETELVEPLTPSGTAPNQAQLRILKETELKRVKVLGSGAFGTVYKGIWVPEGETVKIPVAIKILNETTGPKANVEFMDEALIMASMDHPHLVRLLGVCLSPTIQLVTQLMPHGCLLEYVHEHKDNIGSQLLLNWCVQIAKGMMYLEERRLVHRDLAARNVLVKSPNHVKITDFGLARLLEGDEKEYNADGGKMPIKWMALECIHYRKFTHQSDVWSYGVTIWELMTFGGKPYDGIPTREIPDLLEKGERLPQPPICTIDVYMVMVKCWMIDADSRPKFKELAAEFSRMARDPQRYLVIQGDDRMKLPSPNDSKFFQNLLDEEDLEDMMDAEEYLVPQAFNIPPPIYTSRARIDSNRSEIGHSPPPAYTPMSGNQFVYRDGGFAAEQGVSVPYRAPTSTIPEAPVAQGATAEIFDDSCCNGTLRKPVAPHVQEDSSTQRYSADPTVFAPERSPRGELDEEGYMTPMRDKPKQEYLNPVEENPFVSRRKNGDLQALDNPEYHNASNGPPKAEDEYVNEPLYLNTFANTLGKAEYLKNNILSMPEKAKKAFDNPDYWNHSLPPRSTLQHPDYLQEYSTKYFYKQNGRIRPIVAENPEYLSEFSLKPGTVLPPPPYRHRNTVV
The target is the same in experiment [10]. The conditions noted are these: at 10 µM.
The target of experiment [11] is Focal adhesion kinase 1 (Homo sapiens) (UniProt Q05397). The conditions noted are these: at 1 µM.
Chain of Focal adhesion kinase 1 (Homo sapiens) (Q05397 2-1052 limits assumed): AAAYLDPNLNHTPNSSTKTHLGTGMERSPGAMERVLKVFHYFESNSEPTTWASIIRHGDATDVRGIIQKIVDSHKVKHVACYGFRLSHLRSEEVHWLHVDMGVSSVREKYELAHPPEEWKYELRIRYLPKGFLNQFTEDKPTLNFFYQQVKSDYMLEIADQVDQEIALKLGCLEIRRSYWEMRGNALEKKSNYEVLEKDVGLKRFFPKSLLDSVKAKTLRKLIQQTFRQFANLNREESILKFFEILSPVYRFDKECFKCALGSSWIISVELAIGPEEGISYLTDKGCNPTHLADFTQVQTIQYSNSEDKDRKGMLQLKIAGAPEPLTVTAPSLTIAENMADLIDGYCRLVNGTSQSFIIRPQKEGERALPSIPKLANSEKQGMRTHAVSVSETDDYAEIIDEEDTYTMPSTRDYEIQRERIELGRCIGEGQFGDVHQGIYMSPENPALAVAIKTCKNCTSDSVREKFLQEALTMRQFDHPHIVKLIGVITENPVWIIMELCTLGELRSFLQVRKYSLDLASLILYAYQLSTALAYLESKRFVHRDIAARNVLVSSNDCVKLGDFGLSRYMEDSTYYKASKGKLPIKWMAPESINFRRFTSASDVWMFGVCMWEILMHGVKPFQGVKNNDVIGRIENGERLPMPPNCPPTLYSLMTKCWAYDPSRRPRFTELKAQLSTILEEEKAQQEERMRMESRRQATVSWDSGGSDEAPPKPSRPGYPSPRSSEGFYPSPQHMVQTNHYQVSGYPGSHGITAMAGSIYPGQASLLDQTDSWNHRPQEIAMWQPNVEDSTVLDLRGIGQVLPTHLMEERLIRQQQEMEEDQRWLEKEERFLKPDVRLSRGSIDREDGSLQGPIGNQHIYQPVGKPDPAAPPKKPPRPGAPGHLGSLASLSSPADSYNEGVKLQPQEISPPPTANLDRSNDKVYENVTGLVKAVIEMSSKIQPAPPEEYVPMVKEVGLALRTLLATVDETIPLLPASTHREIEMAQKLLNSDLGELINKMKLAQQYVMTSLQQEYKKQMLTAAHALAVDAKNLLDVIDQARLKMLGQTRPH
The target in experiment [12] is Ephrin type-A receptor 5 (Homo sapiens) (UniProt P54756). The conditions noted are these: at 10 µM.
The target in experiment [13] is T4, Ephrin type-A receptor 8 (Homo sapiens) (UniProt P29322).
T4 sequence (whole entry): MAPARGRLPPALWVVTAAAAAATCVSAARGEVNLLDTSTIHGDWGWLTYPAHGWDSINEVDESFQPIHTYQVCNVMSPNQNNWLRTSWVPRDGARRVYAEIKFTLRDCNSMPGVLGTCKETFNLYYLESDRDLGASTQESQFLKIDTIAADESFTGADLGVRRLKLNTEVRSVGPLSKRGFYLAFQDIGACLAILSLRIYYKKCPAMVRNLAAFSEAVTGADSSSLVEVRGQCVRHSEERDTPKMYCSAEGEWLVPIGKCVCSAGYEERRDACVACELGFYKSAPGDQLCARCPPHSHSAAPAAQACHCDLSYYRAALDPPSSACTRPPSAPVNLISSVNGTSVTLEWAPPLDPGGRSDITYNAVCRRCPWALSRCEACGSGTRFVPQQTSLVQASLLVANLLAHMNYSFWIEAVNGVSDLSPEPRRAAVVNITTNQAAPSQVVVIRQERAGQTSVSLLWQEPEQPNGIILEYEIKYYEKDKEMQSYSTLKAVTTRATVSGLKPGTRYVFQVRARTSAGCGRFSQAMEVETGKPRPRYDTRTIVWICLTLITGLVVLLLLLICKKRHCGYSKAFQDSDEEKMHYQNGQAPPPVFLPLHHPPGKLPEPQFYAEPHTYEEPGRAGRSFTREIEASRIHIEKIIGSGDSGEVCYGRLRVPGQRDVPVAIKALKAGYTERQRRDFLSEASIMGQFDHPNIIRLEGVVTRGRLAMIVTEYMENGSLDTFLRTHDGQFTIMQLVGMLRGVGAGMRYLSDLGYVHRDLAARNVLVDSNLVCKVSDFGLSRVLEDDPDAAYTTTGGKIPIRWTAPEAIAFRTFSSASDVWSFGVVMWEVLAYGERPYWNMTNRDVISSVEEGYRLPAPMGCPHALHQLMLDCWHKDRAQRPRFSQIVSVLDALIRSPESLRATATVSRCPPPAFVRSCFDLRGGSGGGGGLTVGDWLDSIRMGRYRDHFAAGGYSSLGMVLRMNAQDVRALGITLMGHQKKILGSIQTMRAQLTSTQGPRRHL
The conditions noted are these: at 10 µM.

Experiment [14] addresses T5, Ephrin type-B receptor 2 (Homo sapiens) (UniProt P29323).
T5 sequence (whole entry): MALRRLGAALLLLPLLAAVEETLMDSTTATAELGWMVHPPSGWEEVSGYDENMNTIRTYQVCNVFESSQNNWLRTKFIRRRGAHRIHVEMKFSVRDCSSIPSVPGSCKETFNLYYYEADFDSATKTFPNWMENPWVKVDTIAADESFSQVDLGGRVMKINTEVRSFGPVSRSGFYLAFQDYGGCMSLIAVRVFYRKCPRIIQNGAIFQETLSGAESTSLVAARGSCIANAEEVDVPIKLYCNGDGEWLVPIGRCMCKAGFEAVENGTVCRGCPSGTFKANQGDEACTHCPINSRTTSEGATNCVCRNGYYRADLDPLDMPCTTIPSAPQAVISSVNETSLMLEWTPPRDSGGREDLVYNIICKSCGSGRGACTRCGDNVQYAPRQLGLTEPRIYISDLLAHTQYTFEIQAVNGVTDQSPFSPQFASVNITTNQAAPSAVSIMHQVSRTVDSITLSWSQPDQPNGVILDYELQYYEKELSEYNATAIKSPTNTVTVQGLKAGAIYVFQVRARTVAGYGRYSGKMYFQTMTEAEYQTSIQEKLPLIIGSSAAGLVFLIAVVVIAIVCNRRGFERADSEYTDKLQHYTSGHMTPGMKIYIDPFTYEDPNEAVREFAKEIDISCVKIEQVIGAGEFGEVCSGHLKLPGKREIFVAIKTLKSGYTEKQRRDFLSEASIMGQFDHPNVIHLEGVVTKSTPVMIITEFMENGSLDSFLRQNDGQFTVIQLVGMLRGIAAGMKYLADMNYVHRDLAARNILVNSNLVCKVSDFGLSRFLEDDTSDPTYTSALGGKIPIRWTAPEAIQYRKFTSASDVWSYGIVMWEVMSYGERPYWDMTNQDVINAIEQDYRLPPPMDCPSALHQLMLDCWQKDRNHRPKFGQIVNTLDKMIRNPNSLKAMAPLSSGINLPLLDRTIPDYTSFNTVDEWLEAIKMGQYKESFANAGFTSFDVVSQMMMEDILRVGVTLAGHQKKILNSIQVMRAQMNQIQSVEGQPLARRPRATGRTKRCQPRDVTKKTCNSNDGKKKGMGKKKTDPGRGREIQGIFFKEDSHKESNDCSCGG
The conditions noted are these: at 10 µM.

Experiment [15] concerns the target T2, Ephrin type-B receptor 3 (Homo sapiens). Particulars: at 10 µM.
Experiment [16] addresses T5, Ephrin type-B receptor 2 (Homo sapiens). The conditions noted are these: at 1 µM.
The target in experiment [17] is Ephrin type-A receptor 4 (Homo sapiens) (UniProt P54764). The conditions noted are these: at 1 µM.
The target is the same in experiment [18]. The conditions noted are these: at 10 µM.

Chain of Ephrin type-A receptor 7 (Homo sapiens) (Q15375 28-998 limits assumed): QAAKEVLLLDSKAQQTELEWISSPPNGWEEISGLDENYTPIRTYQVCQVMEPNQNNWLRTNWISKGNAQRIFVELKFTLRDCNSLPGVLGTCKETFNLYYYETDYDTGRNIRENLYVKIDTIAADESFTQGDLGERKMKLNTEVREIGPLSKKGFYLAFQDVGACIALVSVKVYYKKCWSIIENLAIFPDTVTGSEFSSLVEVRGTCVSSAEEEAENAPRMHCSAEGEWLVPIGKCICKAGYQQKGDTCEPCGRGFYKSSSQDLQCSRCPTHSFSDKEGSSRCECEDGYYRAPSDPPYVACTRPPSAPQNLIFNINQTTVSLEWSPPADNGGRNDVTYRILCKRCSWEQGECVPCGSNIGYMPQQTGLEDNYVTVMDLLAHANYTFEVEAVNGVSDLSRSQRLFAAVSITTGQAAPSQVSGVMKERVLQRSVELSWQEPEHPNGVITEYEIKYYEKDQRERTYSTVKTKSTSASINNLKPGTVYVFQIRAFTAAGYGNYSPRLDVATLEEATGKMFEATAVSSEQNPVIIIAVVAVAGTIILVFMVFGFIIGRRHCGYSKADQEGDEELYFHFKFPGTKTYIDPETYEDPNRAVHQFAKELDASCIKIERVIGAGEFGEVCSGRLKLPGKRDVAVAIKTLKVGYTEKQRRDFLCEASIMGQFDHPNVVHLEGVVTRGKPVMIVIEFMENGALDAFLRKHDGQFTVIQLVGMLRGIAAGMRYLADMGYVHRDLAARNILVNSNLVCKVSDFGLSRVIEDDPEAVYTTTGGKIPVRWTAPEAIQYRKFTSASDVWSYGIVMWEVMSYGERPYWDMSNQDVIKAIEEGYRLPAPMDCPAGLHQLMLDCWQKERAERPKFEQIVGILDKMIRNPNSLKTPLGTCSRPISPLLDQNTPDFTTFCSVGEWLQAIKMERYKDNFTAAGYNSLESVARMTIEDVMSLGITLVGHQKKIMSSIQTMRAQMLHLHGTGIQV
Chain of Ephrin type-A receptor 5 (Homo sapiens) (P54756 whole entry): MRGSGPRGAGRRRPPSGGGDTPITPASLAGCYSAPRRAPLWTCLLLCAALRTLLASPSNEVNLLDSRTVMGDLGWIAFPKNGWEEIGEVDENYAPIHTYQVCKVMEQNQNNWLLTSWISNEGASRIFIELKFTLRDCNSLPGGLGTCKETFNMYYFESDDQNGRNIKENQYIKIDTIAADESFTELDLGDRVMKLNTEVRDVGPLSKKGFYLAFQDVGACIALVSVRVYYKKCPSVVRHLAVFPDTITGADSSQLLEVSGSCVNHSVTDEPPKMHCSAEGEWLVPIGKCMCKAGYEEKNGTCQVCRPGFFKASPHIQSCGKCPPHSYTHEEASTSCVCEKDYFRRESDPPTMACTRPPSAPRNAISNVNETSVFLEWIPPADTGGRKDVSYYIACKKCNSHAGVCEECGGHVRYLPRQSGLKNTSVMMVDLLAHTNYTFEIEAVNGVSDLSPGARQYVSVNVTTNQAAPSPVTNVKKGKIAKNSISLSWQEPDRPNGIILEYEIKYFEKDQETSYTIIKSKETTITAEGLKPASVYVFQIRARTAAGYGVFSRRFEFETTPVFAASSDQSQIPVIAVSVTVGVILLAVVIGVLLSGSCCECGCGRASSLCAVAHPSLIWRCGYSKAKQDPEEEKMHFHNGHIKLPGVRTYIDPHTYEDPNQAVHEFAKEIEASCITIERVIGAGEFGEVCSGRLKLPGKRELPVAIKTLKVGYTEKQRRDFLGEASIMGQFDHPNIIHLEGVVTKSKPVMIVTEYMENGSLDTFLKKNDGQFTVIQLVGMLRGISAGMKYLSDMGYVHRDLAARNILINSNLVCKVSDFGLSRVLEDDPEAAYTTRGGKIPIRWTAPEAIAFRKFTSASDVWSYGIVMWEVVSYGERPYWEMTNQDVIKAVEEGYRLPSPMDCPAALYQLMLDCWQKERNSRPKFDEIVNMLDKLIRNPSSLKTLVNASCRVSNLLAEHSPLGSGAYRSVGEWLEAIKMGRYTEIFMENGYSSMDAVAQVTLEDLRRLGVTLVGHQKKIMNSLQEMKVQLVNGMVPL

As for `O=C(c1ccccc1)c1ccc(N2CCOCC2)cc1O`, the residual activity (usually the signal under treatment as a percentage of the control signal) in experiment [1] is 118%; in experiment [2], 79%; in [3], 86%; in experiment [4], 96%; in experiment [5], 95%; in [6], 115% (inactive). The residual activity in experiment [7] amounted to 117%; in experiment [8], 116%; in [9] it was 95%; in experiment [10], 96%; in experiment [11], 139%.

For `O=C(c1cc2cc(O)ccc2[nH]1)c1cc2cc(O)ccc2[nH]1`, the residual activity is 78% in [1]; 32% in experiment [12]; 83% in experiment [2]; 66% in [3]; 73% in experiment [13]; 28% in experiment [5]. Further, the residual activity in experiment [14] is 24%; in experiment [15] it was 126%; in experiment [7], 72%; in [8], 13%; in experiment [9] it was 73%; in [10] it was 63%. The residual activity in [11] was found to be 112%.

As to `O=c1c(-c2ccc(F)cc2)c(-c2ccncc2)[nH]n1-c1ccc(Cl)cc1`, the residual activity is 119% in [1]; 82% in experiment [12]; 100% in [2]; 128% in experiment [4]; 121% in experiment [16]; 34% in [10].

With `COc1ccc(CNC(=O)Nc2ncc([N+](=O)[O-])s2)cc1`, the residual activity in [17] is 100%; in experiment [18], 102%; in experiment [1], 114%; in [12], 102%; in experiment [3], 80%; in experiment [4], 111%. The residual activity is 80% in experiment [5]; 105% in [16]; 117% in experiment [14]; 117% (inactive) in experiment [6]; 105% in experiment [15]; 78% in [8]. The values for the residual activity in [9] and in experiment [10] were 43% and 33%, respectively.
